Rows were chosen to be rich in hits. Some 3.4% of all compounds tested hit in one or more screens of this group.
Mcl-1 Bim block = human Bim-Mcl-1 interaction inhibition; Bead-based flow cytometry, Bim peptide-Mcl-1 binding; inhibition, % at 10 µM; hit rate 0.1% among 190,000; AID 1009; in the data active = inhibition above about 40%;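 also: 0% = no compound tracer wells and 100% = peptide blocker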
m-calpain inh = calpain II (pig) inhibition; AID 1236; purified calpain II, fluorogenic peptide substrate, 30 min; inhibition, % at 16 µM; hit rate 0.37% among 220,000;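 active = inhibition above about 50%, limit read from the data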
Mcl1 Bid PPI = Mcl-1/Bid interaction inhibition; TR-FRET Mcl-1/Bid-Dy647 peptide binding, 1536-well; Q07820; AID 1021; inhibition, % at 21.7 µM; hit rate 0.97% among 220,000;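 active = compounds that cut the binding signal by more than half at the single screening dose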;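 also: His-tagged Mcl-1 with europium anti-His antibody binding Bid BH3 peptide; 0% = Mcl-1 plus peptide wells and 100% = peptide-only wells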
14-3-3 Bad PPI = disrupts binding of bovine 14-3-3 zeta to phospho-Bad peptide; P63103; TR-FRET 14-3-3zeta/Dy647-pBad peptide displacement, 1 h; inhibition, % at 21.7 µM; hit rate 0.71% among 220,000; AID 781;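 active = inhibition above about 70%, limit read from the data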;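 also: 0% = full 14-3-3 plus peptide FRET controls and 100% = background without 14-3-3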
NCF1 inh = p47phox (human) inhibition. AID 1274. p47phox/p22phox peptide binding, fluorescence polarization, 2 h. inhibition, % at 24.7 µM. hit rate 0.53% among 220,000. P14598;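 active = inhibition above about 30%, limit read from the data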;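 also: 0% = p47phox with labelled peptide and 100% = labelled peptide alone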
Target sequence (P14598 whole entry, looked up): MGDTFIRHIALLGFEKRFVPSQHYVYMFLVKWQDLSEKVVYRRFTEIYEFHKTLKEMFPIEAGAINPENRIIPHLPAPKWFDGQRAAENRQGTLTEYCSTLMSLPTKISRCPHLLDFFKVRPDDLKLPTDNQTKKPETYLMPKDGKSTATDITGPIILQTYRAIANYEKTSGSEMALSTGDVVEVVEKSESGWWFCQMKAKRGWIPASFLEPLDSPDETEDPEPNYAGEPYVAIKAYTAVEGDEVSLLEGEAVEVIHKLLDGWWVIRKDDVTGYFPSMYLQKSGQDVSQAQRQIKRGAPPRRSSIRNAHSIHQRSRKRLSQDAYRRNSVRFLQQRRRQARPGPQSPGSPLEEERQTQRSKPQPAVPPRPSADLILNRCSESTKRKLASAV
Mcl1-Noxa inh = Mcl-1/Noxa interaction inhibition; hit rate 1.5% among 220,000; inhibition, % at 21.7 µM; Q07820; TR-FRET Mcl-1/Noxa peptide binding, 2 h; AID 1022;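 active = compounds that cut the protein-peptide binding signal by more than 50% relative to plate controls in a single-dose test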;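 also: His-tagged Mcl-1 with rhodamine Noxa BH3 peptide and terbium anti-His antibody; 0% = Mcl-1 plus Noxa peptide wells and 100% = peptide-only wells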
The depositor's hits bear a star; i = inactive; / = not tested or not shown; ! = a repeat was not active; [ ] = remark or other dose.

SMILES	Mcl-1 Bim block	m-calpain inh	Mcl1 Bid PPI	14-3-3 Bad PPI	NCF1 inh	Mcl1-Noxa inh
COc1cc(-n2c(=S)[nH]c3ccccc3c2=O)c(Cl)cc1Cl	-2	8	-21	-9	2	29
Cc1cccc(N2C(=O)NC(=O)/C(=C\c3ccc4c(c3)CCCN4Cc3ccccc3)C2=O)c1	2	-34	-23	8	-272	32
Cc1c2ccncc2c(C)c2c1[nH]c1ccccc12	4	7	1	20	95*	-5
CCC(=NCCC(c1ccccc1)c1ccccc1)c1c(O)[nH]c(=O)[nH]c1=O	-2	-9	-22	-3	-11	-13
CCCN1C2CCCC1CC(NC(C)=O)C2 (stereo not drawn)	-3	0	-13	-3	3	11
c1ccc2c(c1)[nH]c1cnccc12	0	-230	10	-1	11	1
CC1=NN(c2ccccc2)C(=O)C1/C=C1\C(=O)NC(=O)N(c2cc(C)cc(C)c2)C1=O (stereo not drawn)	-2	-12	24	61	-2	24
CC(C)Oc1cc(-n2c(=S)[nH]c3ccccc3c2=O)c(Cl)cc1Cl	-2	63*	-110	-3	-7	-49
CCOc1ccc(-n2c(O)c(C=NCCN(CC)CC)c(=O)[nH]c2=O)cc1	-3	-2	-20	8	-16	3
O=C(C1CCC(=O)N1C1CCCCC1)N1CCC2(CC1)OCCO2 (stereo not drawn)	-4	59*	-10	-3	-8	7
CC(=O)OC1C2CCC1C(N1CCCC1)CC2 (stereo not drawn)	-1	32	8	-1	-6	16
CCC(C)N1C(=O)/C(=C/c2ccc3c(c2)CCN3CCCCl)C(=O)NC1=S (stereo not drawn)	-4	-63	39	-4	38*	101*
CCCCCCN=Cc1c(O)n(C)c(=O)n(C)c1=O	0	6	-1	2	-7	8
COc1cccc(CN2CCCCC2c2cccnc2)c1 (stereo not drawn)	-1	7	38	81*	2	29
Cc1cccc(N2CCc3c2nc2ccccc2c3N)c1	0	i	26	78*![fluorescence artefact?]	8	31
CNC(=S)NC1CC2CCCC(C1)N2CC(C)C (stereo not drawn)	0	-8	-63	-5	40*	0
COc1ccc(N2C(=O)CC(N3CC=C(c4ccccc4)CC3)C2=O)cc1 (stereo not drawn)	-1	-12	-6	4	-17	21
C=C(COC(=O)CCC(=O)O)CC1CC(O)[C@]2(C)OC3CC4OC5C[C@]6(C)O[C@]7(C)CCC8OC9C[C@]%10(C)OC%11C(C)=CC(=O)OC%11CC%10OC9C[C@@H](C)C8OC7CC6O[C@]5(C)C/C=C\C4OC3CC2O1 (stereo partly drawn)	/	-36	-36	2	-12	-5
Cn1c(O)c(/C=C/C=Nc2ccccc2)c(=O)n(C)c1=S	-4	-63	56*	5	-267	70*
CCOCC(=O)NC1CCSC1=O (stereo not drawn)	4	4	-5	-2	-19	9
CCOC(=O)c1cc(C)sc1/N=C/C1C(=O)NC(=S)NC1=O	-2	-68	22	9	-9	-43
O=C(O)CCn1cc(C=C2C(=O)NC(=O)NC2=O)c(-c2ccc(Br)cc2)n1	-1	10	-60	-10	-4	45
CCC(=NC(C)c1ccccc1)c1c(O)[nH]c(=O)[nH]c1=O (stereo not drawn)	/	-11	90*	-1	-5	-9
O=C(O)CCn1cc(C=C2C(=O)NC(=S)NC2=O)c(-c2cccc(Cl)c2)n1	1	-42	14	30	14	97*
CCOc1ccc(-n2c(O)c(C=Nc3ccc(N4CCOCC4)cc3)c(=O)[nH]c2=O)cc1	-1	-52	-42	-18	-6	22
CN(C)CCCNCC(=O)Nc1ccc(Cl)cc1C(=O)c1ccccc1	-2	-10	35	30	-7	35
CC1=NN(c2ccccc2)C(=O)C1/C=C1/C(=O)NC(=O)N(c2cc(C)cc(C)c2)C1=O (stereo not drawn)	-2	-27	10	75*	-22	20
CCN(CC)CCNCC(=O)Nc1ccc(Cl)cc1C(=O)c1ccccc1	3	-31	15	86*	-11	26
